From PubChem BioAssay AID1159580 (chemical genetic matrix, 2015)
Several values for one entry are separate records, joined by “and”; a condition that tells them apart may be missing. Identical values can stand only once. Among all 5,500 compounds or so, about 2,000 (36%) were called active. Inconclusive results (about 18%) are left out. Rule as the data show it: active = normalized growth mostly below about 0.91 (no sharp cut-off); inconclusive = no clear call, values can overlap the other calls; inactive = mostly above about 0.92. This is one part of the list.

Experiment: chemical genetic growth profiling, strain panel (AID 1159580);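 also: tested at 20 µM; growth read once vehicle control cultures reached saturation at 30 °C; 1 = growth at the plate median or of vehicle wells; lower values mean less growth of the strain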
Conditions: S. cerevisiae deletion strains, growth OD

Measured: normalized growth

COc1ccc(NS(=O)(=O)c2ccc(N)cc2)nn1
inactive: locus YAL013W, strain DEP1, stronger effect = lower value 1.01 | locus YAL021C, strain ccr4, stronger effect = lower value 0.989 | locus YAL026C, strain drs2, stronger effect = lower value 1 | locus YAL030W, strain snc1, stronger effect = lower value 0.996 | locus YBL061C, strain skt5, stronger effect = lower value 0.992 | locus YBR009C, strain hhf1, stronger effect = lower value 0.978 | locus YBR021W, strain FUR4, stronger effect = lower value 1.02 | locus YBR023C, strain chs3, stronger effect = lower value 1.01 | locus YBR171W, strain sec66, stronger effect = lower value 0.999 | locus YBR229C, strain ROT2, stronger effect = lower value 1.02 | locus YBR231C, strain swc5, stronger effect = lower value 1 | locus YBR279W, strain paf1, stronger effect = lower value 1 | locus YCL011C, strain gbp2, stronger effect = lower value 1.01 | locus YCL016C, strain dcc1, stronger effect = lower value 0.996 | locus YCL029C, strain bik1, stronger effect = lower value 0.996 | locus YCL069W, strain vba3, stronger effect = lower value 0.992 | locus YCR088W, strain abp1, stronger effect = lower value 1 | locus YDL005C, strain med2, stronger effect = lower value 0.998 | locus YDL035C, strain GPR1, stronger effect = lower value 1.02 | locus YDL040C, strain nat1, stronger effect = lower value 1 | locus YDL074C, strain BRE1, stronger effect = lower value 1.04 | locus YDL101C, strain DUN1, stronger effect = lower value 1.03 | locus YDL134C, strain PPH21, stronger effect = lower value 1.01 | locus YDL185W, strain tfp1, stronger effect = lower value 0.996 | locus YDL192W, strain arf1, stronger effect = lower value 0.99 | locus YDR001C, strain nth1, stronger effect = lower value 1.01 | locus YDR069C, strain doa4, stronger effect = lower value 1 | locus YDR101C, strain arx1, stronger effect = lower value 1 | locus YDR137W, strain rgp1, stronger effect = lower value 1 | locus YDR150W, strain NUM1, stronger effect = lower value 1.02 | locus YDR159W, strain sac3, stronger effect = lower value 0.907 | locus YDR162C, strain NBP2, stronger effect = lower value 1.01 | locus YDR195W, strain ref2 1 | locus YDR297W, strain sur2, stronger effect = lower value 0.989 | locus YDR318W, strain mcm21, stronger effect = lower value 0.988 | locus YDR334W, strain swr1, stronger effect = lower value 1.01 | locus YDR335W, strain msn5, stronger effect = lower value 1 | locus YDR388W, stronger effect = lower value 0.993 | locus YDR392W, strain spt3, stronger effect = lower value 0.881 | locus YDR502C, strain sam2, stronger effect = lower value 0.983 | locus YEL003W, strain gim4, stronger effect = lower value 1.02 | locus YEL037C, strain rad23, stronger effect = lower value 0.995 | locus YEL061C, strain CIN8 (second series), stronger effect = lower value 1.01 | locus YEL061C, strain CIN8, stronger effect = lower value 1.02 | locus YER015W, strain faa2, stronger effect = lower value 1.01 | locus YER016W, strain bim1, stronger effect = lower value 0.988 | locus YER110C, stronger effect = lower value 0.992 | locus YER111C, strain swi4, stronger effect = lower value 0.995 | locus YER155C, strain BEM2 (second series), stronger effect = lower value 0.962 | locus YER155C, strain BEM2, stronger effect = lower value 1 | locus YER167W, strain BCK2, stronger effect = lower value 1.01 | locus YFR010W, strain ubp6, stronger effect = lower value 1 | locus YGL078C, strain dbp3, stronger effect = lower value 0.986 | locus YGL086W, strain mad1, stronger effect = lower value 0.995 | locus YGL167C, strain pmr1, stronger effect = lower value 0.999 | locus YGL173C, strain kem1, stronger effect = lower value 1 | locus YGL227W, strain vid30, stronger effect = lower value 1 | locus YGL240W, strain doc1, stronger effect = lower value 0.987 | locus YGL248W, strain PDE1, stronger effect = lower value 1.03 | locus YGL253W, strain hxk2, stronger effect = lower value 1.01 | locus YGR135W, strain pre9, stronger effect = lower value 0.982 | locus YGR252W, strain gcn5, stronger effect = lower value 0.953 | locus YHR013C, strain ard1, stronger effect = lower value 0.987 | locus YHR027C, strain rpn1, stronger effect = lower value 0.999 | locus YHR030C, strain SLT2, stronger effect = lower value 1.02 and 0.989 | locus YHR079C, strain IRE1 (second series), stronger effect = lower value 0.998 | locus YHR079C, strain IRE1, stronger effect = lower value 0.995 | locus YHR094C, strain hxt1, stronger effect = lower value 0.984 | locus YHR129C, strain ARP1, stronger effect = lower value 1.01 | locus YHR142W, strain chs7, stronger effect = lower value 1 | locus YHR200W, strain rpn10, stronger effect = lower value 0.999 | locus YIL066C, strain RNR3, stronger effect = lower value 1.03 | locus YIL073C, strain SPO22, stronger effect = lower value 0.965 | locus YIL125W, strain kgd1, stronger effect = lower value 0.996 | locus YIR030C, strain dcg1, stronger effect = lower value 0.99 | locus YJL092W, strain hpr5, stronger effect = lower value 1 | locus YJL095W, strain BCK1 (second series), stronger effect = lower value 1 | locus YJL095W, strain BCK1, stronger effect = lower value 1.05 and 1.01 | locus YJL115W, strain asf1, stronger effect = lower value 0.996 | locus YJL129C, strain trk1, stronger effect = lower value 1 | locus YJL134W, strain LCB3, stronger effect = lower value 1.01 | locus YJL154C, strain vps35, stronger effect = lower value 0.997 | locus YJL164C, strain tpk1, stronger effect = lower value 0.985 | locus YJL166W, strain qcr8, stronger effect = lower value 1.02 | locus YJL168C, strain set2, stronger effect = lower value 0.996 | locus YJL187C, strain SWE1 (second series), stronger effect = lower value 1.03 | locus YJR043C, strain POL32, stronger effect = lower value 1.01 | locus YJR066W, strain TOR1, stronger effect = lower value 0.934
